In paper PMC11006913 one finds binding signal data, which are given here for 22 sequences.

Holding throughout (assay): PBM; 200 nM protein, PBS
Settings in all cases: dsDNA, one strand shown

Experiment [1] has as its target HESX1 (Homo sapiens, UniProt Q9UBX0 95-180, R165K).
For experiment [2], the target named is HESX1 (Homo sapiens, UniProt Q9UBX0 95-180).
For experiment [3], the target named is PROP1 (Homo sapiens, UniProt O75360 56-141).
The target in experiment [4] is HESX1 (Homo sapiens, UniProt Q9UBX0 95-180, R109Q).
Experiment [5] deals with PROP1 (Homo sapiens, UniProt O75360 56-141, R99H).
Experiment [6] addresses HESX1 (Homo sapiens, UniProt Q9UBX0 95-180, P111T).
Experiment [7] concerns the target PROP1 (Homo sapiens, UniProt O75360 56-141, F88S).
Experiment [8] addresses HESX1 (Homo sapiens, UniProt Q9UBX0 95-180, F115L).

HESX1 (Homo sapiens, UniProt Q9UBX0 95-180, R165K), sequence (Q9UBX0 95-180 R165K): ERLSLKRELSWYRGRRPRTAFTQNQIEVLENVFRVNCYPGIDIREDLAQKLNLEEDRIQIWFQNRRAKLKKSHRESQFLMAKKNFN
HESX1 (Homo sapiens, UniProt Q9UBX0 95-180), sequence (Q9UBX0 95-180): as the sequence (Q9UBX0 95-180 R165K) above, with K71R counted along it
HESX1 (Homo sapiens, UniProt Q9UBX0 95-180, R109Q), sequence (Q9UBX0 95-180 R109Q): as the sequence (Q9UBX0 95-180 R165K) above, with R15Q, K71R counted along it
HESX1 (Homo sapiens, UniProt Q9UBX0 95-180, F115L), sequence (Q9UBX0 95-180 F115L): as the sequence (Q9UBX0 95-180 R165K) above, with F21L, K71R counted along it
HESX1 (Homo sapiens, UniProt Q9UBX0 95-180, P111T), sequence (Q9UBX0 95-180 P111T): as the sequence (Q9UBX0 95-180 R165K) above, with P17T, K71R counted along it
PROP1 (Homo sapiens, UniProt O75360 56-141, F88S), sequence (O75360 56-141 F88S): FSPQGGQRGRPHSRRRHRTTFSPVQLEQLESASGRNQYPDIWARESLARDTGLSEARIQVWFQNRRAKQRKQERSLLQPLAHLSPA
PROP1 (Homo sapiens, UniProt O75360 56-141), sequence (O75360 56-141): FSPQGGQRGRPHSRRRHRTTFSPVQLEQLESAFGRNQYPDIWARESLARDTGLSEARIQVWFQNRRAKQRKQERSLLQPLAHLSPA
PROP1 (Homo sapiens, UniProt O75360 56-141, R99H), sequence (O75360 56-141 R99H): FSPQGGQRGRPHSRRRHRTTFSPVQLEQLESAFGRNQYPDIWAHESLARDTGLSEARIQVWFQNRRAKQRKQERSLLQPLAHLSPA

As to GCAGCGCA, the binding signal in the experiment with HESX1 [1] was 6.45 upbm affinity estimate (log intensity, higher = more binding, comparable within an allelic series); in the experiment with HESX1 [2], 6.27 upbm affinity estimate (log intensity, higher = more binding, comparable within an allelic series); with PROP1 [3] it was 6.75 upbm affinity estimate (log intensity, higher = more binding, comparable within an allelic series); in the experiment with HESX1 [4], 6.54 upbm affinity estimate (log intensity, higher = more binding, comparable within an allelic series); in the experiment with PROP1 [5] it was 6.76 upbm affinity estimate (log intensity, higher = more binding, comparable within an allelic series); with HESX1 [6] it was 6.47 upbm affinity estimate (log intensity, higher = more binding, comparable within an allelic series). The binding signal with PROP1 [7] is 6.81 upbm affinity estimate (log intensity, higher = more binding, comparable within an allelic series); with HESX1 [8] it was 6.53 upbm affinity estimate (log intensity, higher = more binding, comparable within an allelic series).
Take CACGGCTC: the binding signal with HESX1 [1] is 6.57 upbm affinity estimate (log intensity, higher = more binding, comparable within an allelic series); with HESX1 [2] it was 6.56 upbm affinity estimate (log intensity, higher = more binding, comparable within an allelic series); with HESX1 [4], 6.55 upbm affinity estimate (log intensity, higher = more binding, comparable within an allelic series); with HESX1 [6], 6.58 upbm affinity estimate (log intensity, higher = more binding, comparable within an allelic series); with HESX1 [8] it was 6.53 upbm affinity estimate (log intensity, higher = more binding, comparable within an allelic series).
CCGTCGTC: the binding signal is 6.45 upbm affinity estimate (log intensity, higher = more binding, comparable within an allelic series) with HESX1 [1]; 6.42 upbm affinity estimate (log intensity, higher = more binding, comparable within an allelic series) with HESX1 [2]; 6.4 upbm affinity estimate (log intensity, higher = more binding, comparable within an allelic series) in the experiment with HESX1 [4]; 6.44 upbm affinity estimate (log intensity, higher = more binding, comparable within an allelic series) with HESX1 [6]; 6.26 upbm affinity estimate (log intensity, higher = more binding, comparable within an allelic series) with HESX1 [8].
For AGGCAGCG, the binding signal with HESX1 [1] is 6.62 upbm affinity estimate (log intensity, higher = more binding, comparable within an allelic series); in the experiment with HESX1 [2], 6.5 upbm affinity estimate (log intensity, higher = more binding, comparable within an allelic series); with HESX1 [4], 6.59 upbm affinity estimate (log intensity, higher = more binding, comparable within an allelic series); with HESX1 [6], 6.59 upbm affinity estimate (log intensity, higher = more binding, comparable within an allelic series); in the experiment with HESX1 [8], 6.39 upbm affinity estimate (log intensity, higher = more binding, comparable within an allelic series).
As to ACTCAATA, the binding signal was 7.78 upbm affinity estimate (log intensity, higher = more binding, comparable within an allelic series) in the experiment with HESX1 [1]; 7.87 upbm affinity estimate (log intensity, higher = more binding, comparable within an allelic series) with HESX1 [2]; 7.28 upbm affinity estimate (log intensity, higher = more binding, comparable within an allelic series) with HESX1 [4]; 7.59 upbm affinity estimate (log intensity, higher = more binding, comparable within an allelic series) with HESX1 [6]; 7.33 upbm affinity estimate (log intensity, higher = more binding, comparable within an allelic series) with HESX1 [8].
Regarding CGGACAGA, the binding signal with HESX1 [1] is 6.41 upbm affinity estimate (log intensity, higher = more binding, comparable within an allelic series); with HESX1 [2], 6.53 upbm affinity estimate (log intensity, higher = more binding, comparable within an allelic series); in the experiment with HESX1 [4], 6.49 upbm affinity estimate (log intensity, higher = more binding, comparable within an allelic series); in the experiment with HESX1 [6] it was 6.59 upbm affinity estimate (log intensity, higher = more binding, comparable within an allelic series); with HESX1 [8] it was 6.58 upbm affinity estimate (log intensity, higher = more binding, comparable within an allelic series).
As to CACTGGAG, the binding signal in the experiment with HESX1 [1] was 6.53 upbm affinity estimate (log intensity, higher = more binding, comparable within an allelic series); with HESX1 [2], 6.53 upbm affinity estimate (log intensity, higher = more binding, comparable within an allelic series); in the experiment with HESX1 [4], 6.58 upbm affinity estimate (log intensity, higher = more binding, comparable within an allelic series); with HESX1 [6], 6.6 upbm affinity estimate (log intensity, higher = more binding, comparable within an allelic series); with HESX1 [8], 6.61 upbm affinity estimate (log intensity, higher = more binding, comparable within an allelic series).
On to AGTTCAGC, for which the binding signal in the experiment with HESX1 [1] was 6.57 upbm affinity estimate (log intensity, higher = more binding, comparable within an allelic series); with HESX1 [2], 6.45 upbm affinity estimate (log intensity, higher = more binding, comparable within an allelic series); with HESX1 [4] it was 6.48 upbm affinity estimate (log intensity, higher = more binding, comparable within an allelic series); with HESX1 [6], 6.48 upbm affinity estimate (log intensity, higher = more binding, comparable within an allelic series); with HESX1 [8] it was 6.59 upbm affinity estimate (log intensity, higher = more binding, comparable within an allelic series).
For the sequence ACTTTATA, the binding signal is 7.59 upbm affinity estimate (log intensity, higher = more binding, comparable within an allelic series) in the experiment with HESX1 [1]; 7.66 upbm affinity estimate (log intensity, higher = more binding, comparable within an allelic series) with HESX1 [2]; 7.19 upbm affinity estimate (log intensity, higher = more binding, comparable within an allelic series) with HESX1 [4]; 7.41 upbm affinity estimate (log intensity, higher = more binding, comparable within an allelic series) with HESX1 [6]; 7.31 upbm affinity estimate (log intensity, higher = more binding, comparable within an allelic series) with HESX1 [8].
As to AGACGCTC, the binding signal is 6.35 upbm affinity estimate (log intensity, higher = more binding, comparable within an allelic series) in the experiment with HESX1 [1]; 6.34 upbm affinity estimate (log intensity, higher = more binding, comparable within an allelic series) with HESX1 [2]; 6.5 upbm affinity estimate (log intensity, higher = more binding, comparable within an allelic series) with HESX1 [4]; 6.36 upbm affinity estimate (log intensity, higher = more binding, comparable within an allelic series) with HESX1 [6]; 6.54 upbm affinity estimate (log intensity, higher = more binding, comparable within an allelic series) in the experiment with HESX1 [8].
TGGCGCCA: the binding signal in the experiment with HESX1 [1] was 6.38 upbm affinity estimate (log intensity, higher = more binding, comparable within an allelic series); with HESX1 [2], 6.62 upbm affinity estimate (log intensity, higher = more binding, comparable within an allelic series); with HESX1 [4] it was 6.34 upbm affinity estimate (log intensity, higher = more binding, comparable within an allelic series); with HESX1 [6] it was 6.49 upbm affinity estimate (log intensity, higher = more binding, comparable within an allelic series); with HESX1 [8], 6.34 upbm affinity estimate (log intensity, higher = more binding, comparable within an allelic series).
In the case of AGCTTGCG, the binding signal in the experiment with HESX1 [1] is 6.46 upbm affinity estimate (log intensity, higher = more binding, comparable within an allelic series); with HESX1 [2], 6.4 upbm affinity estimate (log intensity, higher = more binding, comparable within an allelic series); with HESX1 [4], 6.39 upbm affinity estimate (log intensity, higher = more binding, comparable within an allelic series); in the experiment with HESX1 [6], 6.32 upbm affinity estimate (log intensity, higher = more binding, comparable within an allelic series); in the experiment with HESX1 [8], 6.52 upbm affinity estimate (log intensity, higher = more binding, comparable within an allelic series).
With CGGCACGC, the binding signal with HESX1 [1] is 6.6 upbm affinity estimate (log intensity, higher = more binding, comparable within an allelic series); with HESX1 [2] it was 6.41 upbm affinity estimate (log intensity, higher = more binding, comparable within an allelic series); with HESX1 [4] it was 6.57 upbm affinity estimate (log intensity, higher = more binding, comparable within an allelic series); with HESX1 [6] it was 6.5 upbm affinity estimate (log intensity, higher = more binding, comparable within an allelic series); with HESX1 [8], 6.53 upbm affinity estimate (log intensity, higher = more binding, comparable within an allelic series).
Regarding ACATGGCG, the binding signal was 6.32 upbm affinity estimate (log intensity, higher = more binding, comparable within an allelic series) with HESX1 [1]; 6.4 upbm affinity estimate (log intensity, higher = more binding, comparable within an allelic series) in the experiment with HESX1 [2]; 6.43 upbm affinity estimate (log intensity, higher = more binding, comparable within an allelic series) in the experiment with HESX1 [4]; 6.38 upbm affinity estimate (log intensity, higher = more binding, comparable within an allelic series) with HESX1 [6]; 6.49 upbm affinity estimate (log intensity, higher = more binding, comparable within an allelic series) with HESX1 [8].
As for CGTGCCAC, the binding signal is 6.27 upbm affinity estimate (log intensity, higher = more binding, comparable within an allelic series) with HESX1 [1]; 6.24 upbm affinity estimate (log intensity, higher = more binding, comparable within an allelic series) in the experiment with HESX1 [2]; 6.45 upbm affinity estimate (log intensity, higher = more binding, comparable within an allelic series) with HESX1 [4]; 6.56 upbm affinity estimate (log intensity, higher = more binding, comparable within an allelic series) with HESX1 [6]; 6.43 upbm affinity estimate (log intensity, higher = more binding, comparable within an allelic series) in the experiment with HESX1 [8].
Consider AGTGTCGG, for which the binding signal in the experiment with HESX1 [1] was 6.51 upbm affinity estimate (log intensity, higher = more binding, comparable within an allelic series); with HESX1 [2], 6.53 upbm affinity estimate (log intensity, higher = more binding, comparable within an allelic series); with HESX1 [4], 6.58 upbm affinity estimate (log intensity, higher = more binding, comparable within an allelic series); in the experiment with HESX1 [6], 6.56 upbm affinity estimate (log intensity, higher = more binding, comparable within an allelic series); with HESX1 [8], 6.55 upbm affinity estimate (log intensity, higher = more binding, comparable within an allelic series).
Consider AGGACCCC, for which the binding signal was 6.46 upbm affinity estimate (log intensity, higher = more binding, comparable within an allelic series) with HESX1 [1]; 6.46 upbm affinity estimate (log intensity, higher = more binding, comparable within an allelic series) in the experiment with HESX1 [2]; 6.63 upbm affinity estimate (log intensity, higher = more binding, comparable within an allelic series) with HESX1 [4]; 6.47 upbm affinity estimate (log intensity, higher = more binding, comparable within an allelic series) in the experiment with HESX1 [6]; 6.62 upbm affinity estimate (log intensity, higher = more binding, comparable within an allelic series) in the experiment with HESX1 [8].
Consider AGCGTGGC, for which the binding signal with HESX1 [1] was 6.53 upbm affinity estimate (log intensity, higher = more binding, comparable within an allelic series); in the experiment with HESX1 [2], 6.42 upbm affinity estimate (log intensity, higher = more binding, comparable within an allelic series); with HESX1 [4], 6.46 upbm affinity estimate (log intensity, higher = more binding, comparable within an allelic series); with HESX1 [6] it was 6.48 upbm affinity estimate (log intensity, higher = more binding, comparable within an allelic series); with HESX1 [8], 6.64 upbm affinity estimate (log intensity, higher = more binding, comparable within an allelic series).
With CGCTCCTC, the binding signal is 6.29 upbm affinity estimate (log intensity, higher = more binding, comparable within an allelic series) with HESX1 [1]; 6.25 upbm affinity estimate (log intensity, higher = more binding, comparable within an allelic series) in the experiment with HESX1 [2]; 6.53 upbm affinity estimate (log intensity, higher = more binding, comparable within an allelic series) in the experiment with HESX1 [4]; 6.33 upbm affinity estimate (log intensity, higher = more binding, comparable within an allelic series) with HESX1 [6]; 6.5 upbm affinity estimate (log intensity, higher = more binding, comparable within an allelic series) with HESX1 [8].
As for CAAGCTCA, the binding signal with HESX1 [1] was 6.51 upbm affinity estimate (log intensity, higher = more binding, comparable within an allelic series); in the experiment with HESX1 [2], 6.47 upbm affinity estimate (log intensity, higher = more binding, comparable within an allelic series); with HESX1 [4], 6.46 upbm affinity estimate (log intensity, higher = more binding, comparable within an allelic series); in the experiment with HESX1 [6] it was 6.46 upbm affinity estimate (log intensity, higher = more binding, comparable within an allelic series); with HESX1 [8] it was 6.53 upbm affinity estimate (log intensity, higher = more binding, comparable within an allelic series).
Take CCGAAAGC: the binding signal with HESX1 [1] is 6.49 upbm affinity estimate (log intensity, higher = more binding, comparable within an allelic series); with HESX1 [2], 6.52 upbm affinity estimate (log intensity, higher = more binding, comparable within an allelic series); with HESX1 [4], 6.56 upbm affinity estimate (log intensity, higher = more binding, comparable within an allelic series); in the experiment with HESX1 [6], 6.47 upbm affinity estimate (log intensity, higher = more binding, comparable within an allelic series); in the experiment with HESX1 [8], 6.52 upbm affinity estimate (log intensity, higher = more binding, comparable within an allelic series).
In the case of AGGAGCTG, the binding signal in the experiment with HESX1 [1] was 6.51 upbm affinity estimate (log intensity, higher = more binding, comparable within an allelic series); in the experiment with HESX1 [2] it was 6.45 upbm affinity estimate (log intensity, higher = more binding, comparable within an allelic series); with HESX1 [4] it was 6.4 upbm affinity estimate (log intensity, higher = more binding, comparable within an allelic series); with HESX1 [6], 6.4 upbm affinity estimate (log intensity, higher = more binding, comparable within an allelic series); with HESX1 [8], 6.28 upbm affinity estimate (log intensity, higher = more binding, comparable within an allelic series).
